In PubChem BioAssay AID488969 (Vanderbilt High Throughput Screening Facility, 2010):
Whole data set: some 110,000 compounds, median “z-score” near -0.1, cut for the highest 2% near 2. The sample as a whole holds a higher share of the highest values than the screen did. The source made the active and inactive calls.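 How the source made its calls: active means z-score in the third read window above 3 or below -3; inactive means the rest.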

Target: Metabotropic glutamate receptor 8 (Rattus norvegicus) (UniProt P70579)
Sequence (P70579 whole entry, looked up): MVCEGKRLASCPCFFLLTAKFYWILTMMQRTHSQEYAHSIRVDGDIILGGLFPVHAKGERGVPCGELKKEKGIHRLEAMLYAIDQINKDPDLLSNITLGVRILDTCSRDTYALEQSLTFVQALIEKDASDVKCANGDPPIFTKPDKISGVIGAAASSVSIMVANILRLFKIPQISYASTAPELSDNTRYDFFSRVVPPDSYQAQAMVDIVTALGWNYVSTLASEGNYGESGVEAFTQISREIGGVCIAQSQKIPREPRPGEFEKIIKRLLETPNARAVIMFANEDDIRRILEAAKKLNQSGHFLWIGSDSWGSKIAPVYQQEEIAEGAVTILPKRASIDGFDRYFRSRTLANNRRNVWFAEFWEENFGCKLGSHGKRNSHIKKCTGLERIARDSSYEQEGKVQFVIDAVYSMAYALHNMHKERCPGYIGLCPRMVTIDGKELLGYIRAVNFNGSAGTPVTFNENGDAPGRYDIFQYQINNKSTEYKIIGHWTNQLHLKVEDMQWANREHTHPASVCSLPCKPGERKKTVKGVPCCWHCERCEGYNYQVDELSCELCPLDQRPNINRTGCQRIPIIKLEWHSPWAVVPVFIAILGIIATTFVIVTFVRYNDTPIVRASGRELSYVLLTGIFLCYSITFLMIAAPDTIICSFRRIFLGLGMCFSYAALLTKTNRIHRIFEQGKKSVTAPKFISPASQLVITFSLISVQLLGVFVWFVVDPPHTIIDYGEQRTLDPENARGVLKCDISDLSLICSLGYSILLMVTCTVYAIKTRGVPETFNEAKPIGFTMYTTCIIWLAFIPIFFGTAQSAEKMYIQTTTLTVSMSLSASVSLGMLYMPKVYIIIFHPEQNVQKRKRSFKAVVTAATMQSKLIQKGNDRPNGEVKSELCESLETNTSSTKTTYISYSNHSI
Experiment: rat mGluR8 modulators via GIRK flux, primary screen, cell-based, thallium flux, HTS (AID 488969)
Conditions: HEK293 rat mGluR8, GIRK (G protein-gated inwardly rectifying potassium channel) thallium flux, FluoZin2; at 10 µM; stronger effect = higher value; submaximal glutamate (EC20) added with thallium

Structure (SMILES)	z-score
CC(C)CNC(=S)NNC(=O)c1ccc(OC(F)F)cc1	-0.0885
Cc1ccc(-n2c(SCC(=O)Nc3cccc(S(=O)(=O)NC4=NCCCCC4)c3)nc3ccccc3c2=O)cc1	-0.48
Cc1cccc(NC(=O)c2cc(Cl)sc2Cl)c1C	0.0762
Cc1onc(-c2ccccc2Cl)c1C(=O)NC(=S)NCCc1ccccc1	2.63
Cc1nc(NC(=O)CSc2ccc(-c3nc4ccccc4[nH]3)cn2)sc1C	-0.0534
Cn1c(=O)c(NCCO)c2c3c(cccc31)C(=O)c1ccccc1-2	-2.23
CCCCN(CCCC)C(=S)NC(=O)c1ccccc1Cl	-0.755
CCc1ccccc1NC(=O)CSc1nc2c(c(-c3ccco3)c1C#N)CCCC2	0.16
C=CCSc1nc2sc3c(c2c(=O)n1CC=C)CCc1ccccc1-3	-0.139
CCc1nnc(NC(=O)CSc2nnc(-c3ccccc3O)n2CC)s1	-0.195
CC(C)(C)C(=O)NC(=S)NCc1ccccc1	-0.201
CCC(N1CCOC1=O)S(=O)(=O)c1ccc(C)cc1 (centres undefined)	-0.148
Cc1cccc(OCC(=O)Nc2ccccc2C(=O)N2CCOCC2)c1	-0.0499
CCSC(=O)NC12CC3CC(CC(C3)C1)C2	-0.316
CCCCCC(=O)NC(=S)Nc1ccc(N2CCCCC2)c(Cl)c1	-0.183
CCOC(=O)c1c(-c2ccc(C)o2)csc1NC(=O)CSc1nnc(C)s1	-1.11
CCOC(=O)C1CCCN(C(=O)c2cc3c(-c4cccc(OC)c4)nn(C)c3s2)C1 (centres undefined)	-0.832
C=C(C)CNC(=S)Nc1nc2c(cc1C(=O)OCC)CCCC2	3.56 (active)
CC1=C(C(=O)Nc2ccc(F)cc2)C(c2ccc(C)o2)C2=C(CC(C)(C)CC2=O)N1 (centres undefined)	0.288
C[N+](C)(C)CCNC(=O)c1c(O)c2c([nH]c1=O)CCCC2	0.798
CC1Cc2ccccc2N1CC(=O)c1c(N)n(Cc2ccccc2)c(=O)n(C)c1=O (centres undefined)	-0.314
CCOC(=O)c1cnc2ccc(C)cc2c1Sc1ccc(F)cc1	-0.262
COC(=O)N/N=C/c1cc(C)n(-c2cccc3ccccc23)c1C	0.0823

Structure (SMILES)	z-score
O=C(COc1ccccc1)NC(=S)Nc1cccc(NC(=O)c2ccccc2Cl)c1	-0.164
c1nc(N2CCOCC2)c2c3c(sc2n1)CCCC3	-0.441
COc1ccc(-c2cc(C(F)(F)F)nc(SCC(N)=O)n2)cc1	0.362
CNC(=S)Nc1ccc(OC)c(OC)c1	0.0698
COc1ccc(C(=O)N2CCCc3ccccc32)cc1	-0.672
CC1(C)Cc2nc(N3CCOCC3)c(C#N)cc2CO1	-0.0959
O=C(NC(=S)NCCN1CCOCC1)c1ccc(Cl)cc1Cl	0.241
CCOC(=O)c1ccc(CNCc2ccc(C)cc2)cc1	0.302
COC(=O)c1ccccc1NC(=S)NC(=O)c1ccccc1C	1.1
COc1ccc(-c2nnc(NC(=O)C(C)C)o2)cc1	2.14
CC12CN(Cc3ccccc3)CC(C)(CN(Cc3ccccc3)C1)C2=NO	2.4
O=C(OCCN1C(=O)CCC1=O)c1ccc(S(=O)(=O)N2CCCCC2)cc1	-1.06
COc1ccc(OCCN2CCN(C3CC(=O)N(CCC(C)C)C3=O)CC2)cc1 (centres undefined)	-0.363
CCSC1=N/C(=C\c2ccc(OC)cc2)C(=O)N1	-0.286
COc1ccc(S(=O)(=O)NCCCCCC(=O)NCCCN2CCOCC2)cc1	2.89
COC(=O)c1sc(NC(=O)COc2cccc(C)c2)nc1C	-0.0129
CC(=NC1CC1)c1c(-c2ccccc2)[nH]n(-c2nc3ccccc3s2)c1=O	-0.25
CC1CC2=C(CC1/C=N/NC(N)=S)C(C)(C)CCC2 (centres undefined)	3.44 (active)
CCOc1ccc(CNC(=O)C2CCCN(S(C)(=O)=O)C2)cc1OC (centres undefined)	0.258
CN(C1CCCCC1)S(=O)(=O)c1ccc(NC(=O)C2CCCCC2)cc1	-0.089
Cc1cc(-c2n[nH]c(=S)n2/N=C/c2cccs2)n[nH]1	-0.233
Cc1ccc(S(=O)(=O)Nc2cccc3cccnc23)cc1	-0.731
CCCn1c(C)cc(/C=C(\C#N)C(=O)OCC(=O)Nc2ccc(OC)c(Cl)c2)c1C	-0.243

Structure (SMILES)	z-score
Cc1[nH]nc2c1C(c1ccccc1F)NC2=O (centres undefined)	2.74
O=C(COc1ccc(S(=O)(=O)NC2CCCCC2)cc1)NCc1cccnc1	-0.589
Cc1ccc(OCCCCn2cnc3ccccc32)c(C)c1	-0.0373
N#C/C(=C\c1cccs1)C(=O)NCc1cccnc1	-0.112
Cn1cccc1C(=O)N1CCN(c2cccc(C(F)(F)F)c2)CC1	-0.386
CC(=O)NC(CC(=O)Nc1cccc(S(=O)(=O)N2CCCCC2)c1)c1ccccc1 (centres undefined)	0.132
Clc1ccc(N=c2ssnc2Cl)cc1	-0.0573
Cc1cc(C)c(C(=O)CSc2nnc(-c3cccnc3)n2C)c(C)c1	0.116
CC(=O)N1CCN(S(=O)(=O)c2ccc(S(=O)(=O)NCC(C)C)cc2)CC1	-0.0339
COc1ccc(S(=O)(=O)Nc2cc(Sc3ncn[nH]3)c(O)c3ccccc23)cc1	0.366
CCN1CCCC1CNC(=O)c1c(O)c2c([nH]c1=O)CCCC2 (centres undefined)	-0.0826
Cc1cccc(C(=O)N2CCN(Cc3ccc4c(c3)OCO4)CC2)c1	-0.0762
CC(=O)Nc1ccc(NC(=O)CSCc2cnn(-c3ccccc3)c2-n2cccc2)cc1	-0.225
CCOC(=O)c1sc(C)c(C(=O)NCC(C)(C)CN(C)C)c1N	0.753
N#CCCn1c(SCC(=O)Nc2ccc(N3CCOCC3)cc2)nc2ccccc21	2.51
COC(=O)c1ccc(NS(=O)(=O)c2ccc(SC)cc2)cc1	5.24 (active)
Brc1ccc(-c2cn3ccccc3n2)s1	-0.391
CN1CCC(OC(=O)COc2ccc(C(C)(C)C)cc2)CC1	0.712
CCN(CC(O)COc1ccc(OCC(O)CN(CC)C2CCCCC2)cc1)C1CCCCC1 (centres undefined)	2.32
CCCCc1ccc(NC(=S)Nc2cccnc2)cc1	2.66
O=C(NC(=S)NCc1ccc2c(c1)OCO2)c1ccccc1	1.1
OCCn1c(SC2CCCCC2)nc2ccccc21	0.162
O=C(N/N=C(/CC(=O)c1cccs1)C(F)(F)F)c1ccc(O)cc1	-0.828

Structure (SMILES)	z-score
COC(=O)NC(=S)Nc1ccc(Oc2ccc(Cl)cc2Cl)c(Cl)c1	3.69 (active)
NC(=O)c1sc2nc(-c3ccco3)ccc2c1N	-0.321
CC1=NN(C(N)=S)C(=O)C1N=Nc1c(C)cc(C)cc1C (centres undefined)	0.119
Cc1cc(S(=O)(=O)N2CCCC2)ccc1OCC(=O)N1CCOCC1	0.0243
Cc1ccc(OC(=S)Nc2ccc(F)cc2)cc1	0.0616
CCCCCCCC1CC(CSC(=N)N)OC1=O (centres undefined)	5.96 (active)
Cc1ccc(NC(=O)c2ccc(C(C)(C)C)cc2)cc1[N+](=O)[O-]	2.5
CCNC(=S)NS(=O)(=O)c1ccccc1	-0.195
COc1ccc(C2c3c(ncn(Cc4ccco4)c3=N)Oc3ccc4ccccc4c32)cc1 (centres undefined)	-0.169
O=C(Cn1cncc1-c1ccc([N+](=O)[O-])cc1)Nc1cccc2ccccc12	-0.199
O=[N+]([O-])c1cccc(S(=O)(=O)N2CCC(c3nc(-c4ccncc4)no3)CC2)c1	-0.207
CN1C2=C(C#N)C(c3ccccc3)(C(F)(F)F)NC(=O)N2c2ccccc21 (centres undefined)	-0.282
CC(=O)N1CCC2(CC1)C(C#N)=C(N)OC1=C2C(=O)CC(C)(C)C1	0.05
CC1CCN(CCCNC(=O)c2ccc(CSCc3cccc(Cl)c3)o2)CC1	0.509
O=C(CCCOc1ccccc1)Nc1nccs1	-1.29
CCOCC(=O)Nc1cc([N+](=O)[O-])ccc1C	-0.688
O=C(COc1ccc(S(=O)(=O)N2CCOCC2)cc1)Nc1ccccc1C(F)(F)F	1.25
CCOC(=O)c1ccccc1NC(=O)c1cccc(F)c1	0.0409
COc1ccc(C)cc1S(=O)(=O)Nc1ccccc1C	-0.428
O=C(NCC1CCCO1)c1cccc(F)c1 (centres undefined)	0.371
S=c1[nH]nc(-c2ccncc2)n1Cc1ccccc1	1.42
CC(C)C(C)(C#N)NC(=O)CSc1ncnc2sc(-c3ccccc3)cc12 (centres undefined)	4.81 (active)
COC(=O)c1c(NC(=S)NC(=O)c2ccco2)sc2c1CCCC2	3.53 (active)

Structure (SMILES)	z-score
CCN1CCN(C(=O)c2ccc(Sc3ccccc3Cl)c([N+](=O)[O-])c2)CC1	0.195
Cc1nn2c3c(cnc2c1-c1ccccc1)C(=O)CCC3	-0.149
O=C(O)C1CC=CCC1C(=O)Nc1cc(Cl)ccc1Cl (centres undefined)	-0.205
COc1ccc(Nc2nc(N)nc(COc3ccc(OC)cc3)n2)cc1	-0.113
COc1cccc(C2OC(=O)c3ccccc3N2C(C)=O)c1OC(C)=O (centres undefined)	0.116
Cc1ccc(NC(=O)CSCC#N)cc1Cl	-0.0832
Cn1c(-c2cc3c(C(F)(F)F)nn(C)c3s2)n[nH]c1=S	-0.114
CN(C)CCCN1C(=O)C(=O)/C(=C(/O)c2ccncc2)C1c1cccc(Br)c1 (centres undefined)	-0.318
CC1CN(C(=O)/C=C/c2cccc([N+](=O)[O-])c2)CC(C)O1 (centres undefined)	-0.164
CCOc1ccc(Nc2oc(-c3ccccc3Cl)nc2C#N)cc1	-0.217
COc1cc(Cl)cc2c1Sc1ccccc1/C2=C/CCN(C)C	3.63 (active)
COC(=O)c1ccccc1NC(=O)C1CC(=O)N(c2ccc(C)cc2)C1 (centres undefined)	-0.265
Cc1cc(C)n(C(=O)c2ccc(C)c(F)c2F)n1	-0.238
CCC(=O)Nc1nnc(C)s1	0.946
CC(=O)Nc1ccc(NC(=O)c2ccc(Cn3cc(Cl)cn3)cc2)cc1	-0.369
Cc1cc(C)c(-n2c(C)cc(/C=C3/NC(=O)NC3=O)c2C)c(C)c1	2.07
O=C1c2ccccc2C(=O)N1c1ccc(-c2nc3ccccc3o2)cc1	0.248
CSc1ccccc1C(=O)Nc1cccc(C)c1	-0.792
CCOc1ccc2ccccc2c1/C=N/NC(=O)CNC(=O)Cc1ccccc1	-0.191
CCOC(=O)c1c(-c2cccs2)csc1NC(=O)CNCCN1CCOCC1	-0.205
COc1ccc2sc3ccccc3c(=O)c2c1	-0.213
O=C(NC(=S)NCCN1CCOCC1)c1ccccc1Br	0.00751
